TLR9-MyD88 inh: inhibitors of human TLR9-MyD88 binding; 340,000 compounds, 0.21% hits; inhibition, % at 4.98 µM; AID 504734; CHO BLA complementation TLR9-MyD88, CCF4 FRET ratio;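 active means inhibition above the mean over all tested compounds plus 3 SD, cut at about 21% in these data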;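 further: 0% = DMSO only wells and 100% = clavulanate BLA inhibitor control wells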
TLR4 MyD88 comp: inhibitors of human TLR4-MyD88 binding; HeLa CL3-4 TLR4/MyD88 BLA complementation, FRET ratio; inhibition, % at 8.4 µM; 200,000 compounds, 0.18% hits; AID 861; in the data active means inhibition above about 25%;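 further: 0% = vehicle and 100% = reference inhibitor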
NTR1 agonist: activates human neurotensin receptor 1 | P30989 | 330,000 compounds, 0.17% hits | AID 493036 | NTR1-U2OS beta-arrestin-GFP spot imaging, agonist mode | activation, % at 20 µM;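 active means activation at or above 40% of the spot to cytoplasm intensity ratio, with at least 20 cells analyzed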;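 further: 0% = DMSO without peptide and 100% = 100 nM NTR1 peptide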
ABHD5 PLIN5 PPI: blocks binding of human ABHD5 to perilipin-5. 360,000 compounds, 0.78% hits. inhibition, % at 4 µM. AID 602281. Split G. princeps luciferase complementation, luminescence, 4 h;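 active means inhibition above the mean inhibition across every tested compound plus 3 SD, cut at about 22% in these data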;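 further: 0% = DMSO only wells and the 100% control is not disclosed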
NOD2-RIPK2 inh: blocks binding of human NOD2 to RIPK2. CHO BLA complementation NOD2-RIPK2, CCF4 ratio. inhibition, % at 4.98 µM. 360,000 compounds, 0.38% hits. AID 624267; in the data active means inhibition above about 21%;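 further: 0% = vehicle only and 100% = reference blocker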
B2AR ag: human beta-2 adrenergic receptor agonism by FAP. response, % (concentration not given with the values). Am2.2-beta2AR cells, FAP receptor internalization, flow cytometry. AID 504454. P07550. 340,000 compounds, 0.43% hits;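 active means response above a set limit, near 3 SD of response in nonfluorescent compounds, cut at about 42% in these data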
ABHD5 PLIN5 conf: ABHD5-PLIN5 interaction inhibition, confirmed. shares compounds with ABHD5 PLIN5 PPI. biochemical ABHD5-PLIN5 interaction, luminescence. inhibition, % at 4 µM. 2,200 compounds, 67% hits; in the data active means inhibition above about 23%;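 further: 0% = DMSO vehicle wells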
HNF4 split-luc: counter-screen for ABHD5-PLIN5 inhibitors: HNF4 split-luciferase; shares compounds with ABHD5 PLIN5 PPI; 2,200 compounds, 77% hits; inhibition, % at 4 µM; AID 651674; HNF4 dimerization, luminescence, biochemical;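 active means mean inhibition across replicate wells exceeding the computed hit threshold, cut at about 13% in these data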;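 further: light from luciferase halves that rejoin when HNF4 fusion proteins dimerize; 0% = DMSO only wells and the 100% control is not given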
Target sequence (P41235 whole entry, looked up, the tested form may be a part): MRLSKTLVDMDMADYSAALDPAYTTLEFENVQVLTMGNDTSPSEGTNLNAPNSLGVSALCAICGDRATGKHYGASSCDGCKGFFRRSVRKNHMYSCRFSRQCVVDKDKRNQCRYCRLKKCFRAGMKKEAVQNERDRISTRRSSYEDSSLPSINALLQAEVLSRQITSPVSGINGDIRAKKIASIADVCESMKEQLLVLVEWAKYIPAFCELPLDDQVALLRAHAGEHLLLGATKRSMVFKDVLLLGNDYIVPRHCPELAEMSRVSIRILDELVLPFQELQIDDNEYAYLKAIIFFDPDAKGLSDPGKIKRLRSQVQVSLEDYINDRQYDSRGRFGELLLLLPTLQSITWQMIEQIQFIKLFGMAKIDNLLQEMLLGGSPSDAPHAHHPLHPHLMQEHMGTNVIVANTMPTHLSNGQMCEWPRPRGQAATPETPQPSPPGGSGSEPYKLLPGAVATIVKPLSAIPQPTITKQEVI
NOD2-RIPK2 conf: NOD2-RIPK2 interaction inhibition confirmed. shares compounds with NOD2-RIPK2 inh. CHO cells, NOD2-RIPK2 BLA complementation, CCF4 FRET. inhibition, % at 4.98 µM. 1,200 compounds, 70% hits;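 active means mean inhibition across replicates above a set limit taken from the earlier primary screen, cut at about 21% in these data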;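 further: 0% = DMSO-only wells and the high end = clavulanate BLA-blocked wells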
NOD2 BLA counter: NOD2-RIPK2 counterscreen BLA reporter activity. CHO BLA reporter, CCF4 FRET ratio. shares compounds with NOD2-RIPK2 inh. inhibition, % at 4.98 µM. 1,200 compounds, 57% hits;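 active means mean inhibition above the low-control mean inhibition plus three low-control SD, cut at about 11% in these data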;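 further: 0% = DMSO only wells and 100% = clavulanate high control wells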
An asterisk follows results filed as active; x = no result shown. Only some compounds are listed: those with a hit (about 1.5% of all), similar ones and a draw of the others.

SMILES	TLR9-MyD88 inh	TLR4 MyD88 comp	NTR1 agonist	ABHD5 PLIN5 PPI	NOD2-RIPK2 inh	B2AR ag	ABHD5 PLIN5 conf	HNF4 split-luc	NOD2-RIPK2 conf	NOD2 BLA counter
COc1ccc(CCN2C(=O)C=CC2=O)cc1OC	7	x	x	53*	43*	2	x	x	51*	12*
CC(=O)Nc1cc(-c2cccc(F)c2)cn2c(-c3ccccc3)cnc12	x	x	x	1	5	x	x	x	x	x
CC(N)c1csc(Nc2ncccn2)n1 (centres undefined)	x	x	x	-3	-5	x	x	x	x	x
C#CCN(C[C@@H]1[C@@H](OC(=O)NCc2ccccc2F)[C@@H](OC(=O)NCc2ccccc2F)Cn2c(=O)ccc(=O)n21)S(=O)(=O)c1ccc(C)cc1	-2	x	x	40*	23*	x	58*	27*	21*	-3
COCCNC(=O)C1(C)CCN(C(=O)c2sc(-c3ccccc3)nc2C)C1 (centres undefined)	x	x	x	-10	-14	x	x	x	x	x
Cn1c(N2CCN(c3ccccn3)CC2)nc2c1c(=O)n(Cc1ccccc1Cl)c(=O)n2C	-10	0	1	-7	-13	-9	x	x	x	x
CC(C)[C@H](NC(=O)OC(C)(C)C)c1nnc(S(=O)(=O)Cc2c(F)cccc2Cl)o1	16	x	33	71*	69*	30	85*	108*	70*	10
COc1cc(/C=C(/C(=O)c2cccs2)c2nc3ccccc3[nH]2)ccc1O	3	1	20	35*	4	2	76*	68*	x	x
O=C(N/N=C/C(Br)=C/c1ccccc1)C1CC1	-10	11	2	12	2	-3	x	x	x	x
CCCCCNC(=O)C(c1ccccc1)n1c(=O)c(-c2cc3ccccc3[nH]2)nc2ccccc21 (centres undefined)	x	x	x	-6	46*	x	x	x	40*	64*
CCOC(=O)[C@]12CCCC=C1N(CCC1=CCCCC1)C(=O)[C@H](CC(=O)N1CCN(C(=O)C3CC3)CC1)C2	x	x	x	-3	-2	x	x	x	x	x
Cn1cccc1/C=C1\Cc2ccccc2C1=O	4	-13	0	4	0	-3	x	x	x	x
Cc1noc(C)c1S(=O)(=O)NC(=O)C1(C)CCN1C(=O)Cc1ccc(-c2ccccc2)cc1 (centres undefined)	x	x	x	-1	-11	x	x	x	x	x
CCOc1ccccc1C1N=C(c2ccc(OC)cc2)CC(c2ccccc2O)N1 (centres undefined)	10	7	10	25*	12	4	57*	48*	x	x
CC12CCC(=O)N1C(C(=O)Oc1cccc(F)c1)CS2 (centres undefined)	-5	x	x	-1	-4	x	x	x	x	x
Oc1ccc(CN2CCN(Cc3ccccc3)CC2)c2cccnc12	-3	7	2	6	2	9	x	x	x	x
CC(=O)Nc1ccc2c3c(cccc13)C(=O)N(c1ccccc1)C2=O	2	12	-1	2	1	-6	x	x	x	x
CC1C/C(=C\c2cccnc2)C(=O)/C(=C/c2cccnc2)C1 (centres undefined)	-2	3	x	91*	6	13	100*	93*	x	x
O=C(Nc1ccc(F)c(Cl)c1)c1cc(C2CCCN(C(=O)CCc3ccccc3)C2)on1 (centres undefined)	x	x	x	4	3	x	x	x	x	x
C/C(=N\NC(=O)c1ccc(N2CCCC2=O)cc1)c1ccccc1	-10	x	-1	4	-6	-18	x	x	x	x
Cn1nnnc1Sc1ncnc2scc(-c3ccc[nH]3)c12	5	x	1	42*	14	22	40*	37*	x	x
CCc1nc2ccc(C(=O)N(C)CCN(C)C)cn2c1N(CC)C(=O)NCCc1ccccc1	x	x	x	4	1	x	x	x	x	x
C=C(C)[C@@H]1C2=CC(C(=O)OC)=C(C[C@H](C(=C)C)[C@H]3O[C@H]3C3=C[C@H]1OC3=O)O2	x	x	x	63*	18	x	87*	78*	x	x
COc1cccc(-c2sc3ccccc3c2-c2ccc(OCCN(C)C)cc2)c1	8	x	11	30*	13	65*	20	0	x	x
Cc1cc(O)c(-c2cc(O)c(C)cc2O)cc1O	6	x	1	44*	16	35	37*	87*	x	x
SMILES	TLR9-MyD88 inh	TLR4 MyD88 comp	NTR1 agonist	ABHD5 PLIN5 PPI	NOD2-RIPK2 inh	B2AR ag	ABHD5 PLIN5 conf	HNF4 split-luc	NOD2-RIPK2 conf	NOD2 BLA counter
CCN(CC)c1ccc(C(=C2C=CC(=[N+](CC)CC)C=C2)c2ccc(N(CC)CC)cc2)cc1	18	x	x	64*	41*	82*	58*	58*	49*	-7
Cc1ccc(-c2csc(NC(=O)Cc3ccc(F)cc3)n2)o1	2	-6	3	30*	-5	5	60*	94*	x	x
COc1ccc(Cl)c(-c2cc(C(=O)Nc3ccc(F)cc3)[nH]n2)c1	x	x	x	3	11	x	x	x	x	x
O=C(c1cccs1)N1C[C@@H](n2cc(C3CC3)nn2)[C@H](O)C[C@@H]1c1ccc(Cl)cc1	-3	x	x	-3	4	x	x	x	x	x
Cc1ccsc1/C=N/NC(=O)CNC(=O)c1cccc([N+](=O)[O-])c1C	12	-4	3	25*	0	2	2	0	x	x
CNC(=O)/C(C#N)=C/c1ccc(-c2nc3ccccc3s2)o1	x	x	0	35*	-10	-2	6	4	x	x
CCCCNC(=O)c1nc(C2CCN(S(=O)(=O)c3ccc(Cl)cc3)CC2)oc1-c1ccccc1	x	x	x	-8	-7	x	x	x	x	x
Cn1c(-c2cc3ccc(OC(=O)C(C)(C)C)cc3oc2=O)nc2ccccc21	17	22	0	6	17	-4	x	x	x	x
COC(=O)c1cnc(Nc2nc(C(N)Cc3ccccc3)cs2)nc1C(F)(F)F (centres undefined)	x	x	x	15	-1	x	x	x	x	x
O=C(NC1CCCC1)c1cc(COc2ccc3ncccc3c2)on1	-6	x	1	-7	-6	-7	x	x	x	x
CCOc1ccc(C(CN2CCOCC2)C(C)=O)cc1OC (centres undefined)	x	x	x	34*	17	x	12	57*	x	x
CCCN1C(=O)S/C(=C/c2ccc(N3CCOCC3)o2)C1=O	15	x	-2	83*	41*	8	32*	93*	6	5
COCCNC(=O)C1(C)CCCN(C(=O)c2cccc(OC(F)(F)F)c2)C1 (centres undefined)	x	x	x	2	6	x	x	x	x	x
O=c1oc(=S)oc2c1[C@H](c1ccc(Cl)cc1)O[C@H](C1CC1)C2	x	x	x	0	0	x	x	x	x	x

Screens deposited in PubChem by several laboratories.
